Screen size: about 69,000 compounds; about 8,600 (12%) showed an effect of 50% or more. This excerpt belongs to a sample that is enriched for strong results.

This test relates to Plasmodium berghei. The test can be described thus: Screen against P. berghei liver stage (PbLuc), transformed with Luciferase, at 10uM. It is filed as functional, HepG2. The note with it: tested at 10 uM.
With `COc1ccc(CN2CCn3c(CNS(C)(=O)=O)nnc3C2)cc1`, the INHIBITION amounted to 13.1%.
Take `Cc1cc(C)cc(OCCN(C)Cc2ccc(S(=O)(=O)N(C)C)o2)c1`: the INHIBITION was determined as 7.39%.
The figure for `O=c1cc(Cn2ccnc2)nc2n1CCCN(Cc1ccco1)C2` is 8.85%.
The figure for `COc1nc2c(cc1C(=O)NCCc1nc3c(s1)CCC3)CCC2` is -6.04%.
The figure for `COc1ccc(C(=O)N2CCOC3(CNCCOC3)C2)c(OC)n1` (stereo not drawn) is 53.6%; for `CNC(=O)CN1CCOCC2(CCCN(Cc3ccc(F)cc3)C2)C1` (stereo not drawn) it is 53.1%; for `O=C(c1ccccn1)N1C[C@H]2CC[C@@H](C1)N(C(=O)c1ccsc1)C2` it is 20.6%.
Turning to `O=C(Cn1ccc2ccc(Br)cc21)NCc1ccc(C(=O)O)cc1`, the INHIBITION amounted to -30.8%.
As for `CCN(Cc1ccc2c(c1)OCCO2)C(=O)Cn1cccnc1=O`, the figure is 37.9%.
As for `Cc1nc[nH]c1-c1nccn1CCN1CCOC1=O`, the INHIBITION is 55.5%.
As for `Fc1ccccc1OCCc1cc(C2CNCCO2)n[nH]1` (stereo not drawn), the figure is 32.8%; as for `CN(Cc1ccc2c(c1)OCO2)C(=O)C1CC(c2cccc(F)c2)=NO1` (stereo not drawn), -14.3%.
As for `CC(=O)c1cccc(NC(=O)CCn2nc(-c3cccs3)oc2=O)c1`, the figure is 29.2%; as for `CC(=O)Nc1cccc(-c2ccccc2CCN)c1`, 71.3%.
On to `Cc1ccc2c(c1)SCC(=O)N2Cc1noc(C2CCCO2)n1` (stereo not drawn), for which the INHIBITION is reported as 14.9%.
The figure for `CCN(CC)CCn1c(=O)oc2ccccc21` is -5.1%; for `COCC(=O)N1C[C@@H](c2cc(O)nc(C)n2)[C@H](c2ccccc2F)C1` it is 24.49%.
The figure for `Cc1cc(O)nc(C2CN(CC3(O)CCOCC3)CCO2)n1` (stereo not drawn) is -34.6%; for `Cc1cc(CCC(N)=O)cc(C2CCCN2Cc2ccccn2)n1` (stereo not drawn) it is 18.3%.
With `Cc1cc(CCC(N)=O)cc(C2CCCN2Cc2cnc(C)nc2)n1` (stereo not drawn), the INHIBITION amounted to 52%.
As for `Cc1ccc(NC(=O)N2CCCC(O)C2)c(Br)c1` (stereo not drawn), the INHIBITION is -86.5%.
For `CS(=O)(=O)N1CCC(NC(=O)COc2cccc(Cl)c2)CC1`, the INHIBITION is on record as -35.7%.
As for `O=C1Nc2ccccc2CN(CC2CCCC2)C12CCNC2` (stereo not drawn), the figure is -44.5%; as for `COc1ccc(F)c(-c2ncccc2C(=O)N2C[C@@H]3CC[C@H]2C3)c1`, 39%.
As for `CC(C)c1cc(N2CCC(N(C)C)C2)n2nccc2n1` (stereo not drawn), the figure is 53.9%; as for `CC(=O)N1CC[C@@H]2O[C@@H](COCc3csc(C)n3)CC[C@@H]21`, 6.6%.
The figure for `Cc1cccc(OCCNC(=O)CN2CCc3cncnc3C2)c1` is 22.3%; for `Cc1noc([C@H]2CC[C@@H]3[C@@H](CCN3c3ncccn3)O2)n1` it is 51.4%; for `CNC(=O)[C@@H]1[C@H]2CNCCN2C[C@H]1c1ccccc1` it is 11.6%.
In the case of `CCCc1noc(CN2CCC(N(C)Cc3nnc(C4CC4)o3)C2)n1` (stereo not drawn), the INHIBITION was found to be -16%.
As for `CCCNC(=O)C(C)n1nc(-c2ccc(C)o2)cc(N)c1=O` (stereo not drawn), the figure is 31.6%.
Regarding `CC(C)OCc1ncn2c1CN(Cc1cccs1)CCC2`, the INHIBITION is 15.9%.
As for `COCCN1C(=O)[C@@H]2CC[C@H]1CN(c1ncccn1)C2`, the figure is -33.4%; as for `COc1ccccc1CC(=O)N1CCC(NCc2ccc(C)o2)CC1`, 29.375%.
The figure for `CCNC(=O)c1ccc(NC(=O)N(C)Cc2cc(C)on2)c(C)c1` is 29.6%.
As for `CC(=O)N1CCC2(CC1)CNc1c(F)cccc12`, the figure is 29.5%; as for `Nc1nc2c(c(N3CCN(C(=O)c4cccs4)CC3)n1)CCCC2`, 72.5%; as for `COc1ccc(C(=O)Nc2cnn(CCN3CCOCC3)c2)c(O)c1`, 29.5%.
With `NC(=O)c1ccccc1-n1cc(-c2cccc(C(=O)O)c2)cn1`, the INHIBITION amounted to 71.5%.
As for `Cn1cnc(S(=O)(=O)NCCCN2CCCC2)c1Cl`, the figure is -9.76%.
As for `COCc1nc(C(=O)N2CCCC(n3nc(C)nc3C)C2)cs1` (stereo not drawn), the figure is 26.4%; as for `Cc1cnc(C(=O)N2CCC3(CC2)C(=O)NCCN3CC(C)C)cn1`, 26.5%; as for `O=C(NCCc1cc2nc(-c3ccncc3)ccn2n1)C1CC1`, 23.6%.
Regarding `CC(C(=O)N1CCCN(c2ccccc2C#N)CC1)n1cccn1` (stereo not drawn), the INHIBITION is on record as -6.44%.
As for `Cc1cc(CN2CCN(C(=O)NCCc3csc(C)n3)CC2)on1`, the figure is -43.5%; as for `Cc1cc(NC(=O)NCC(c2ccc(C)o2)N2CCOCC2)n(C)n1` (stereo not drawn), 45.7%.
The figure for `O=C(c1ccncc1)N1CCc2ncnc(C3CCOC3)c2CC1` (stereo not drawn) is 49.7%.
As for `CCC(NC(=O)C1CCN(S(C)(=O)=O)CC1)c1ccc(OC)cc1` (stereo not drawn), the figure is 73.6%; as for `Cn1cccc1C(=O)N1CCC(O)(CN2CCc3ccccc3C2)C1` (stereo not drawn), 20.4%; as for `CC1(c2ccccc2)CCCN(Cc2nnc(-c3cccnc3)o2)C1` (stereo not drawn), 5.91%.
With `Cn1cc(C2CCCN2C(=O)CCn2c(=O)oc3ccccc32)cn1` (stereo not drawn), the INHIBITION amounted to -13.7%.
The figure for `CCN1CCCC(C)(C(=O)NCc2nccn2Cc2ccccc2)C1` (stereo not drawn) is 47.2%; for `Cc1ccc(CN2CCC[C@@H]3CN(C(=O)c4ccco4)C[C@@H]32)s1` it is -2.25%.
